# Legend:
# Assay in all cases: PBM binding z-score (relative to random genomic background probes); higher = stronger binding; sequences stand for … in GC…GCGATTGACAGCGTAGAATGAAGG
# [1] = test system: RARb homodimer (NR concentration 270 nM)
# Method in brief: (§1)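 Probes were double-stranded and carried 34-nt variable regions with direct-repeat seeds, single-nucleotide variants, half-site ablations and random human genomic background sequences, printed on custom Agilent 4×180K protein-binding microarrays. Arrays were incubated 1 h with ligand-free nuclear receptor dimers in PBS pH 7.4, 2% milk, 0.02% Triton X-100, 1 mM DTT, 0.2 mg/mL BSA and 0.4 mg/ml salmon testes DNA. Antibodies against each partner (one per run) detected binding, and scanned fluorescence was regression-normalized. Binding z-scores use the random background probes as reference.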
# [2] = test system: RARg:RXRa (NR concentration 270 nM, RXRa partner concentration 90 nM)
# Method in brief: as §1
# [3] = test system: RARg homodimer (NR concentration 270 nM)
# Method in brief: as §1
# [4] = test system: RXRa DBDmut IVT, anti-RXR (DBD mutation: RXRa K156A/R161A, NR concentration 90 nM)
# Method in brief: as §1
# [5] = test system: RXRa homodimer (NR concentration 180 nM)
# Method in brief: as §1
# [6] = test system: THRa:RXRa (NR concentration 90 nM, RXRa partner concentration 90 nM)
# Method in brief: as §1
# [7] = test system: THRa homodimer (NR concentration 90 nM)
# Method in brief: as §1
# [8] = test system: VDR homodimer (NR concentration 270 nM)
# Method in brief: as §1
Sequence,PBM binding z-score [1],PBM binding z-score [2],PBM binding z-score [3],PBM binding z-score [4],PBM binding z-score [5],PBM binding z-score [6],PBM binding z-score [7],PBM binding z-score [8]
ATATGTAGGTTATCGGGTCATGCAGTTTGCGCAT,3.1,3.43,2.66,0.921,3.76,3.54,3.02,3
ATATGTAGGTTAAGGGACATTCAGGTTGGTTCGC,1.6,1.28,1.27,0.615,1.25,1.14,0.815,1.69
TCTATTAGTTGGAGGGCAACCGACGAGTCCGTTT,1.31,0.442,0.781,1.47,0.834,0.528,0.592,1.86
CAAACTAGGTCAAAGGTCCAAGTCGAGCCAACCA,3.54,4.98,5.05,2.31,5.69,3.15,0.728,1.77
AGAACGAAGGCAATGAGTTGATAGCACGGGTGGC,-1.03,-0.228,-0.122,-0.299,-0.105,-0.732,-1.11,-0.223
CGTCCAAGGTCAGCAGGTCAGTGACAGCGACGTG,5.12,6.43,7.03,2.63,5.26,3.87,2.43,2.08
TCATATAGGTAATACAGGCGAAAGTCGGCATCTA,-0.403,0.375,0.171,1.23,0.623,-0.0703,-0.232,-0.187
